High-throughput results from PubChem.
Tau ThT inhib: qHTS for Inhibitors of Tau Fibril Formation, Thioflavin T Binding; recombinant tau K18 P301L, heparin-induced fibrillization, ThT fluorescence; AID 1460, 2008; 2.1% of 270,000 active; Potency, µM (top dose mostly 57.4 µM), for the others: at the highest dose activity, negative = inhibition, actives largely listed as inhibitors; Microtubule-associated protein tau (Homo sapiens), P10636; also: potency is read from the fitted curve at half-maximal effect; nearly all actives have a fitted effect of over 55% in size
Target sequence (P10636 561-689 P618L limits assumed): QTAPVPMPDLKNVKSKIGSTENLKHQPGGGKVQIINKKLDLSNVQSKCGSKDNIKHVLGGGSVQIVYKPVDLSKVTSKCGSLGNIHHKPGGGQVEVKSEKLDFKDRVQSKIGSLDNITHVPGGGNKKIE
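ThT emission at 510 nm, taken 1 hr after adding 30 uM dye, quantifies aggregates formed when 20 uM heparin acts on human tau K18 P301L for 6 hr at 37 C.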
Sfp PPTase inh: qHTS Assay for Inhibitors of Bacillus subtilis Sfp phosphopantetheinyl transferase (PPTase). 3.5% of 310,000 active. 4'-phosphopantetheinyl transferase ffp (Bacillus subtilis), Q9F4F7. Biochemical Sfp PPTase activity, qHTS. Potency, µM, inactives show largest response in the series, negative = inhibition, usual class: inhibitors;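 also: the enzyme is Sfp with the accession as filed and its product quenches rhodamine fluorescence; potency is read from the fitted curve at half-maximal effect; 0% = enzyme reaction without inhibitor and -100% = no enzyme wells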
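After 15 min at room temperature with compound, 15 nM Sfp received 5 uM rhodamine-CoA plus 12.5 uM BHQ-2-ybbR (50 mM Hepes pH 7.6, 10 mM MgCl2). Rate came from the fluorescence difference over 30 min, ex 525/em 598 nm.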
Tau fibril FP: qHTS for Inhibitors of Tau Fibril Formation, Fluorescence Polarization. Microtubule-associated protein tau (Homo sapiens), P10636. K18 P301L tau heparin fibrillization, Alexa594 FP, 6 h. Potency, µM (top dose mostly 57.7 µM), inactives show at the top dose activity, negative = inhibition, most hits filed as inhibitors. 0.39% of 280,000 active. AID 1468, 2008; also: potency is read from the fitted curve at half-maximal effect; nearly all actives have a fitted effect of over 55% in size
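Heparin (20 uM) drove fibril formation of recombinant tau K18 P301L, 15 uM unlabeled with 0.24 uM Alexa 594 label, for 6 hr at 37 C in 100 mM sodium acetate pH 7. Fluorescence polarization (555/632 nm) read 1 hr after 30 uM ThT.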
Tau fluor counter: Counterscreen qHTS for Inhibitors of Tau Fibril Formation, Fluorescence Polarization | Potency, µM (series often up to 57.7 µM), inactives show at the top dose activity change, negative = decrease | tau K18 P301L (four-repeat tau fragment) Alexa594 fluorescence, heparin fibrillization | 0.93% of 280,000 active | AID 1463, 2008; also: potency is read from the fitted curve at half-maximal effect; nearly all actives have a fitted effect of over 55% in size
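Human K18 P301L tau (15 uM unlabeled plus 0.24 uM Alexa 594-labeled, final) in 100 mM sodium acetate pH 7 was mixed with compound and 20 uM heparin and incubated 6 hr at 37 C.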
Coupling enz: qHTS Assay for Inhibitors of Fructose-1,6-bisphosphate Aldolase from Giardia Lamblia: Coupling assay counterscreen. coupling enzyme system counterscreen, AmpLite Red fluorescence. activity change, negative = inhibition, % at 58.2 µM, hits read low. 0.67% of 290,000 active. AID 2472, 2010; in the data active = activity change below about -30%
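Counterscreen lacking aldolase: glyceraldehyde-3-phosphate coupling-enzyme reagent preincubated 10 min at RT with compound (at 57.5 uM final), then substrate/coupling system with AmpLite Red added; fluorescence read at 525/598 nm after 20 min RT.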
G9a inh: qHTS Assay for Inhibitors of Histone Lysine Methyltransferase G9a | AID 504332, 2011 | 8.8% of 350,000 active | G9a H3K9 monomethylation, AlphaScreen, 2 h | Histone-lysine N-methyltransferase EHMT2 (Homo sapiens), Q96KQ7 | Potency, µM (highest dose often 102 µM), for inactives: top-dose activity, negative = inhibition, usual class: inhibitors; also: potency is read from the fitted curve at half-maximal effect; nearly all actives have a fitted effect of over 75% in size
Target sequence (Q96KQ7 913-1193 limits assumed): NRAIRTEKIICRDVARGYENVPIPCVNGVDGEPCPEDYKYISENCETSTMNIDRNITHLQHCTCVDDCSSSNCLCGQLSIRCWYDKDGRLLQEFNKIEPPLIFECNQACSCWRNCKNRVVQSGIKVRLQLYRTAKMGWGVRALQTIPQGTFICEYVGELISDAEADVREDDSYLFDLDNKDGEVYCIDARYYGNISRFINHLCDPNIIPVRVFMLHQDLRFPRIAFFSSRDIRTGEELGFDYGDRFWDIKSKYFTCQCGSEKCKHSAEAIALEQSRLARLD
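Readings reflect AlphaScreen signal from monomethyl-H3K9 antibody detection. HMT at 20 nM; substrate b-H3K9 500 nM; cofactor SAM 20 uM; 2 h RT reaction; compounds tested as titrations in qHTS with 15 min preincubation.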
Active calls of the source: *; [ ] = another dose, or the depositor's remark. The list is not random: actives were taken first. Their share in the collection is about 11%. Unless noted, calls follow the shape of the dose curve; as a rule, active = well fitted curve in the direction sought with a large enough effect; inconclusive = small, poorly fitted or top-dose-only effect, or another doubt; inactive = no such curve, though single readings can be large; an effect the other way counts as inactive or inconclusive. Unless noted, % is scaled to controls: 0 for no effect and ±100 for the full control effect.

Screening CCOC(=O)c1c(C)[nH]c(C)c1S(=O)(=O)N1CCC(C(=O)NCc2ccccc2)CC1 returned Tau ThT inhib -6%, Tau fibril FP -7%, Tau fluor counter -7% and G9a inh 0%[59 µM].
Screening O=C1OC(c2cccs2)=N/C1=C/c1ccc(-c2cccc(C(=O)O)c2)o1 returned Tau ThT inhib inconclusive, Sfp PPTase inh -61%, Tau fibril FP -2%, Tau fluor counter 0%, Coupling enz 1 and G9a inh 7.9µM*.
CC1(C)CC(N2CCOCC2)=CC(=[N+]2CCOCC2)C1 was read as Tau ThT inhib -1%, Sfp PPTase inh -10%, Tau fibril FP -4%, Tau fluor counter 4%, Coupling enz 0 and G9a inh 40µM*.
`C=CCOc1ccc(C2/C(=C(/O)c3ccc4c(c3)CC(C)O4)C(=O)C(=O)N2CCCN2CCOCC2)cc1` (centres undefined) gave Sfp PPTase inh -3%, Coupling enz 7 and G9a inh 45µM*.
CCOC(=O)c1c(NC(=O)COC(=O)c2nccnc2N)sc2c1CCC2 was read as G9a inh 1%[12.7 µM].
`CC(=O)c1ccc(NS(=O)(=O)c2ccc3[nH]c4c(c3c2)CCCCCC4)cc1` gave Tau ThT inhib 6%, Tau fibril FP inconclusive, Tau fluor counter 10µM*[quencher] and G9a inh -47%[59 µM].
For Cc1cc(C)nc(SC/C=C/c2ccccc2)n1 the results were Sfp PPTase inh 89µM* and Coupling enz -2.
O=C(NCC(c1cccnc1)N1CCc2ccccc21)c1ccc(Cl)cc1 (centres undefined) was read as Tau ThT inhib 12%, Tau fibril FP -1%, Tau fluor counter -4% and G9a inh 2%[59 µM].
Screening O=C(c1cc(C(=O)N2CCCC2)cc([N+](=O)[O-])c1)N1CCCC1 returned Sfp PPTase inh 10%, Coupling enz 1 and G9a inh 10%.
CC(=O)C1=C(C)NC(SCC(=O)Nc2nc3ccccc3s2)=C(C#N)C1c1ccc(Cl)cc1 (centres undefined) was read as Tau ThT inhib inconclusive, Sfp PPTase inh 40µM*, Tau fibril FP inconclusive, Tau fluor counter inconclusive, Coupling enz 1 and G9a inh 8.9µM*.
For CC1(C)Cc2[nH]c(=O)c(C#N)cc2CS1 the results were Tau ThT inhib -10%, Sfp PPTase inh 9%, Tau fibril FP 0%, Tau fluor counter -3%, Coupling enz 1 and G9a inh 32µM*.
Screening Cc1ccccc1C(=O)N/N=C/c1ccccn1 returned Tau ThT inhib -9%, Sfp PPTase inh 71µM*, Tau fibril FP -1%, Tau fluor counter 0%, Coupling enz 2 and G9a inh -3%.
For CCc1nnc(NC(=O)c2sc3nc4cc(C)ccc4cc3c2N)s1 the results were Tau ThT inhib 2µM*, Sfp PPTase inh -11%, Tau fibril FP -5%, Tau fluor counter inconclusive, Coupling enz -4 and G9a inh inconclusive.
For COc1ccccc1CNC(=O)c1ccc2c(c1)N(Cc1ccc(C)cc1)CCS2 the results were Tau ThT inhib -7%, Tau fibril FP 14%, Tau fluor counter inconclusive and G9a inh -19%[59 µM].
`COc1ccc(C2(CNC(C)=O)CCCC2)cc1OC` gave Tau ThT inhib 3%, Sfp PPTase inh 8%, Tau fibril FP 1%, Tau fluor counter 5%, Coupling enz -7 and G9a inh -43%[0.0925 µM].
O=C(CSc1n[nH]c(-c2ccccc2Cl)n1)NCc1ccc(F)cc1 was read as Tau ThT inhib -10%, Tau fibril FP -12%, Tau fluor counter -13% and G9a inh 5%[59 µM].
